PubChem BioAssay (EPA / NIEHS)
The source made the active and inactive calls. The calls were made as follows: active = hit-call score of the fitted dose curve at least 0.9, where 1 is the maximum; inactive = score below 0.9.

Assays:
Details in all cases: mRNA level, 48 h; actives raise or lower the signal
[1] = read-out: flavin-containing dimethylaniline monooxygenases 3 (FMO3), FMO3 (gene 2328); test: LTEA_HepaRG_FMO3: Life Technologies and Expression Analysis (LTEA) Assay for flavin-containing dimethylaniline monooxygenases 3 (FMO3) using HepaRG (AID 2283453)
Outline: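 Eight-point concentration-response in serum-free HepaRG cultures (top 100 uM, 0.5% DMSO, 48 h). Read-out: FMO3 mRNA level normalized to three endogenous control genes, fitted bidirectionally versus vehicle.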

[2] = read-out: Cytochrome P450 (CYP1A1), CYP1A1 (gene 1543); test: LTEA_HepaRG_CYP1A1: Life Technologies and Expression Analysis (LTEA) Assay for Cytochrome P450 (CYP1A1) using HepaRG (AID 2283454)
Outline: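 Differentiated HepaRG cells in serum-free induction medium were exposed in duplicate for 48 h to eight half-log concentrations up to 100 uM in 0.5% DMSO. CYP1A1 mRNA was quantified by TaqMan qRT-PCR, normalized to ACTB, GAPDH and POLR2A.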

[3] = read-out: CFLAR gene, CFLAR (gene 8837); test: LTEA_HepaRG_CFLAR: Life Technologies and Expression Analysis (LTEA) Assay for CFLAR gene using HepaRG (AID 2283455)
Outline: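 Transcript level by qRT-PCR (normalized to ACTB, GAPDH and POLR2A) after 48 h chemical exposure of HepaRG cells, top concentration 100 uM with half-log steps, 0.5% DMSO vehicle, duplicates; fitted bidirectionally against DMSO baseline.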

[4] = read-out: Forkhead box O1 (FOXO1), FOXO1 (gene 2308); test: LTEA_HepaRG_FOXO1: Life Technologies and Expression Analysis (LTEA) Assay for Forkhead box O1 (FOXO1) using HepaRG (AID 2283456)
Outline: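 FOXO1 transcript quantified by qRT-PCR after 48 h chemical exposure (top 100 uM, half-log steps, 0.5% DMSO) of HepaRG cells, housekeeping-normalized (ACTB/GAPDH/POLR2A). Changes fitted in both directions relative to vehicle.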

[5] = read-out: growth arrest and DNA damage 45 (GADD45A), GADD45A (gene 1647); test: LTEA_HepaRG_GADD45A: Life Technologies and Expression Analysis (LTEA) Assay for growth arrest and DNA damage 45 (GADD45A) using HepaRG (AID 2283458)
Outline: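 Eight-point concentration-response in HepaRG cells: 48 h chemical exposure, 0.5% DMSO vehicle, top dose 100 uM. Normalized qRT-PCR mRNA readout with bidirectional fitting relative to DMSO.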

[6] = read-out: Forkhead box O3 (FOXO3), FOXO3 (gene 2309); test: LTEA_HepaRG_FOXO3: Life Technologies and Expression Analysis (LTEA) Assay for Forkhead box O3 (FOXO3) using HepaRG (AID 2283459)
Outline: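 FOXO3 transcript measured by qRT-PCR (normalized to ACTB, GAPDH, POLR2A) after 48 h exposure of HepaRG cells in serum-free induction medium. Duplicates, eight half-log concentrations up to 100 uM, 0.5% DMSO; gain or loss fitted against DMSO.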

[7] = read-out: ABC Transporter (ABCB1), ABCB1 (gene 5243); test: LTEA_HepaRG_ABCB1: Life Technologies and Expression Analysis (LTEA) Assay for ABC Transporter (ABCB1) using HepaRG (AID 2283460)
Outline: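 ABCB1 transcript level measured by TaqMan qRT-PCR against three housekeeping genes after 48 h chemical exposure of differentiated HepaRG cells. Top concentration 100 uM, half-log steps, eight points, 0.5% DMSO vehicle; bidirectional fit relative to DMSO.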

[8] = read-out: growth arrest and DNA damage 45 (GADD45B), GADD45B (gene 4616); test: LTEA_HepaRG_GADD45B: Life Technologies and Expression Analysis (LTEA) Assay for growth arrest and DNA damage 45 (GADD45B) using HepaRG (AID 2283461)
Outline: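 Differentiated HepaRG cells, plated 48 h then switched to serum-free induction medium, were exposed 48 h in duplicate to eight half-log concentrations from 100 uM in 0.5% DMSO; mRNA quantified by qRT-PCR, normalized to ACTB/GAPDH/POLR2A, bidirectional fit versus DMSO.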

[9] = read-out: ABC Transporter (ABCC3), ABCC3 (gene 8714); test: LTEA_HepaRG_ABCC3: Life Technologies and Expression Analysis (LTEA) Assay for ABC Transporter (ABCC3) using HepaRG (AID 2283462)
Outline: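 HepaRG cells in serum-free induction medium were exposed for 48 h in duplicate to 8-point half-log concentrations topping at 100 uM in 0.5% DMSO. ABCC3 mRNA was measured by qRT-PCR normalized to ACTB, GAPDH and POLR2A, with bidirectional fitting versus DMSO.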

[10] = read-out: ABC Transporter (ABCB11), ABCB11 (gene 8647); test: LTEA_HepaRG_ABCB11: Life Technologies and Expression Analysis (LTEA) Assay for ABC Transporter (ABCB11) using HepaRG (AID 2283463)
Outline: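 ABCB11 transcript levels quantified by TaqMan qRT-PCR against three housekeeping genes after 48 h chemical exposure of HepaRG cultures. Concentrations up to 100 uM in half-log steps, 0.5% DMSO vehicle; both induction and suppression scored.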

[11] = read-out: ABC Transporter (ABCC2), ABCC2 (gene 1244); test: LTEA_HepaRG_ABCC2: Life Technologies and Expression Analysis (LTEA) Assay for ABC Transporter (ABCC2) using HepaRG (AID 2283464)
Outline: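 HepaRG cells were plated 48 h, switched to serum-free induction medium, then exposed in duplicate for 48 h to 8 concentrations (top 100 uM, half-log steps, 0.5% DMSO). ABCC2 mRNA was measured by qRT-PCR normalized to ACTB/GAPDH/POLR2A; bidirectional fitting versus DMSO.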

[12] = read-out: Broad substrate specificity ATP-binding cassette transporter ABCG2 (Homo sapiens) (UniProt Q9UNQ0); test: LTEA_HepaRG_ABCG2: Life Technologies and Expression Analysis (LTEA) Assay for ABC Transporter (ABCG2) using HepaRG (AID 2283465)
Outline: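 ABCG2 transcript was quantified by TaqMan qRT-PCR against three housekeeping genes in HepaRG cells. Cells were treated in duplicate for 48 h across an 8-point half-log series up to 100 uM, with 0.5% DMSO vehicle. Gain or loss versus DMSO was fit.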

[13] = read-out: ATP-citrate lyase (ACLY), ACLY (gene 47); test: LTEA_HepaRG_ACLY: Life Technologies and Expression Analysis (LTEA) Assay for ATP-citrate lyase (ACLY) using HepaRG (AID 2283466)
Outline: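 ACLY mRNA quantified by qRT-PCR on Fluidigm arrays against three housekeeping genes, after 48 h chemical treatment of HepaRG cells (top concentration 100 uM, half-log steps, 0.5% DMSO vehicle). Up- or down-regulation fitted relative to DMSO.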

[14] = read-out: Peroxisomal acyl-coenzyme A oxidase 1 (ACOX1) gene, ACOX1 (gene 51); test: LTEA_HepaRG_ACOX1: Life Technologies and Expression Analysis (LTEA) Assay for Peroxisomal acyl-coenzyme A oxidase 1 (ACOX1) gene using HepaRG (AID 2283467)
Outline: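 ACOX1 transcript levels were quantified by TaqMan qRT-PCR against three housekeeping genes after 48 h chemical exposure of differentiated human HepaRG cells. Exposure used eight half-log steps topping at 100 uM, 0.5% DMSO vehicle, in duplicate. Bidirectional curve fits were made relative to DMSO.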

[15] = read-out: Alkaline Phosphatase, Placental (ALPP) gene, ALPP (gene 250); test: LTEA_HepaRG_ALPP: Life Technologies and Expression Analysis (LTEA) Assay for Alkaline Phosphatase, Placental (ALPP) gene using HepaRG (AID 2283468)
Outline: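 Differentiated human HepaRG cells were plated and cultured 48 h, then exposed in duplicate for 48 h in serum-free induction medium to eight half-log concentrations from 100 uM in 0.5% DMSO. ALPP mRNA was measured by TaqMan qRT-PCR, normalized to ACTB, GAPDH, POLR2A.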

[16] = read-out: Bcl-2 (BAD) gene, BAD (gene 572); test: LTEA_HepaRG_BAD: Life Technologies and Expression Analysis (LTEA) Assay for Bcl-2 (BAD) gene using HepaRG (AID 2283469)
Outline: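 Read-out: qRT-PCR of BAD mRNA, normalized to three housekeeping genes. Human HepaRG cultures got 48 h chemical exposure in 0.5% DMSO, duplicate eight-point half-log series topping at 100 uM. Gain or loss of signal fitted versus DMSO vehicle.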

[17] = read-out: Bcl-2 (BAX) gene, BAX (gene 581); test: LTEA_HepaRG_BAX: Life Technologies and Expression Analysis (LTEA) Assay for Bcl-2 (BAX) gene using HepaRG (AID 2283470)
Outline: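 Human HepaRG cells treated in duplicate for 48 h across eight concentrations (max 100 uM, 0.5% DMSO); BAX expression measured by qRT-PCR.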

[18] = read-out: adenosine kinase (ADK) gene, ADK (gene 132); test: LTEA_HepaRG_ADK: Life Technologies and Expression Analysis (LTEA) Assay for adenosine kinase (ADK) gene using HepaRG (AID 2283471)
Outline: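 HepaRG (human liver), 48 h chemical exposure, 8-pt half-log series, top 100 uM, 0.5% DMSO vehicle. Readout: ADK mRNA by qRT-PCR vs housekeeping genes; bidirectional curve fit relative to DMSO baseline.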

[19] = read-out: Alpha-fetoprotein (AFP) gene, AFP (gene 174); test: LTEA_HepaRG_AFP: Life Technologies and Expression Analysis (LTEA) Assay for Alpha-fetoprotein (AFP) gene using HepaRG (AID 2283472)
Outline: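 Measures AFP mRNA change in HepaRG after 48 h chemical exposure (8 half-log concentrations, highest 100 uM, 0.5% DMSO). Fold change relative to DMSO, fitted in both directions.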

[20] = read-out: BCL2L11 (gene 10018); test: LTEA_HepaRG_BCL2L11: Life Technologies and Expression Analysis (LTEA) Assay for Bcl-2 (BCL2L11) gene using HepaRG (AID 2283473)
Outline: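 Differentiated human HepaRG cells in serum-free induction medium were exposed in duplicate for 48 h to eight concentrations (top 100 uM, half-log steps, 0.5% DMSO). BCL2L11 mRNA was quantified by TaqMan qRT-PCR, normalized to ACTB/GAPDH/POLR2A, bidirectional fit versus DMSO.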

Measured: outcome

Chain of Broad substrate specificity ATP-binding cassette transporter ABCG2 (Homo sapiens) (Q9UNQ0 whole entry, looked up): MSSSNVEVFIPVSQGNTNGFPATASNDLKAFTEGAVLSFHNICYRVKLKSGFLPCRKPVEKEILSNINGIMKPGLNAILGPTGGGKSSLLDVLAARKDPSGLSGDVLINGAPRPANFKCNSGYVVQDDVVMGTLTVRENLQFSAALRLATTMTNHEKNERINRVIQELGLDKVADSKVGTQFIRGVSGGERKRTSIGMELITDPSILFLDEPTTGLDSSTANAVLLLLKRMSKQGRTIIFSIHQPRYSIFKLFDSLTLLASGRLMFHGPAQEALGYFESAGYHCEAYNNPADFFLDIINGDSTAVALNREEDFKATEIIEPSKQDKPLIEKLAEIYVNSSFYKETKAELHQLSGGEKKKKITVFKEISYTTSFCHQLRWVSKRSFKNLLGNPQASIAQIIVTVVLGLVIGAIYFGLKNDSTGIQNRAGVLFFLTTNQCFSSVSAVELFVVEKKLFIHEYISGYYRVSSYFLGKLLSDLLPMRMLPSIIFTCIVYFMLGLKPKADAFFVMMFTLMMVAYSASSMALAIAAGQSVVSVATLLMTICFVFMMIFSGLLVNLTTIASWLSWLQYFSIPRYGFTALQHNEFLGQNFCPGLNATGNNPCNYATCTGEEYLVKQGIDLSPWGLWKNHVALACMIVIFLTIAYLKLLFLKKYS

O=C(CCl)c1ccccc1
inactive: [1] | [2] | [3] | [4] | [5] | [6] | [7] | [8] | [9] | [10] | [11] | [12] | [13] | [14] | [15] | [16] | [17] | [18] | [19] | [20]
